# Active and inactive are the calls of the source. Unless noted, no stated cut-off is given here; in the data, active means inhibition above about 80%; inactive means the rest.
# Experiments:
# [1] = RCMB18 cell growth, single agent and combined, cisplatin and BGB IC40 combos (AID 1671462); conditions: RCMB18 medulloblastoma cells, stronger effect = higher value;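 further: cells exposed to compound for four days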
# [2] = CRL1545 cell growth, single agent and combined, cisplatin and BGB IC20 combos (AID 1671464); conditions: CRL1545 osteosarcoma cells, stronger effect = higher value;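 further: cells exposed to compound for 96 hours before readout; 0% = vehicle DMSO and 100% = high DMSO killing control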
# [3] = growth inhibition, single agent or in combination, cell-based, chromothripsis tumors, cisplatin or BGB combos (AID 1671449); conditions: LFS_MB_P medulloblastoma cells;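 further: cells exposed for 96 hours; 0% = vehicle DMSO and 100% = killing by high DMSO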
# [4] = growth inhibition, single agent and combos, cell-based, chromothripsis tumors, cisplatin or BGB combos (AID 1671450); conditions: HDN33 neuroblastoma cells, stronger effect = higher value;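 further: cells exposed to compound for four days; 0% = vehicle DMSO and 100% = cell killing by high DMSO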
# [5] = growth inhibition, single agents and combos, ICB984, cell-based, cisplatin or BGB combos, synergistic combos for chromothripsis tumors (AID 1671451; call rule not given here;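 further: cells exposed for 96 hours before readout; 0% = vehicle DMSO and 100% = killing by high DMSO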); conditions: ICB984 medulloblastoma cells, drug combinations, stronger effect = higher value
# [6] = growth inhibition, single agents and combos, LFS_MB_1R, cell-based, cisplatin or BGB combos, synergistic combos for chromothripsis tumors (AID 1671452); conditions: LFS_MB_1R medulloblastoma cells, stronger effect = higher value;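 further: cells exposed for 96 hours before readout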
# [7] = growth inhibition, single agents and combos, HTB85, cell-based, BGB or cisplatin IC20 combos, synergistic combos for chromothripsis tumors (AID 1671453); conditions: HTB85 osteosarcoma cells, drug combinations, stronger effect = higher value;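 further: cells exposed for 96 hours before readout; 0% = vehicle DMSO and 100% = high DMSO killing control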
# [8] = growth inhibition, single agents and combos, CRL2098, cell-based, BGB or cisplatin IC20 combos, synergistic combos for chromothripsis tumors (AID 1671454); conditions: CRL2098 osteosarcoma cells, drug combinations, stronger effect = higher value;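 further: cells exposed for 96 h before readout; 0% = vehicle DMSO and 100% = killing by high DMSO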
# [9] = growth inhibition, single agents and combos, HD-MB03, cell-based, BGB or cisplatin IC20 combos, synergistic combos for chromothripsis tumors (AID 1671455; in the data active means inhibition above about 83%;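 further: 0% = vehicle DMSO and 100% = high DMSO as cytotoxic control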); conditions: HD-MB03 medulloblastoma cells, stronger effect = higher value
# [10] = growth inhibition, single agents and combos, UWB1.289, cell-based, BGB or cisplatin combos, synergistic combos for chromothripsis tumors (AID 1671456); conditions: UWB1.289 ovarian carcinoma cells, stronger effect = higher value;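 further: cells exposed to compound for four days; 0% = vehicle DMSO and 100% = killing by high DMSO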
# [11] = growth inhibition, single agents and combos, LFS_MB_2R, cell-based, cisplatin combos, synergistic combos for chromothripsis tumors (AID 1671457); conditions: LFS_MB_2R medulloblastoma cells, stronger effect = higher value;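 further: cells exposed to compound for four days before readout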
# [12] = growth inhibition, MDA-MB-436, cell-based, BGB or cisplatin combos, synergistic combos for chromothripsis tumors (AID 1671458; call rule not given here;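 further: cells exposed for 96 hours; 0% = vehicle DMSO and 100% = killing by high DMSO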); conditions: MDA-MB-436 breast carcinoma growth inhibition, drug combinations, stronger effect = higher value
# [13] = UWB1.289_BRCA1 ovarian cancer growth, cell-based, BGB or cisplatin combinations (AID 1671459); conditions: UWB1.289 BRCA1 ovarian carcinoma, drug combinations, stronger effect = higher value
# [14] = drug combination toxicity in non-malignant astrocytes – cell-based, BGB or cisplatin IC20 combos, cytotoxicity control for chromothriptic childhood tumor combination screen (AID 1671460); conditions: Human astrocytes, viability inhibition, drug combinations, at 0.5 µM, stronger effect = higher value;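 further: cells exposed to compounds for 96 hours before viability readout; 0% = vehicle and 100% = killing control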
# [15] = BT084 cell growth, single and combined drugs, ICGC_MB145, cisplatin and BGB IC40 combos (AID 1671461); conditions: BT084 medulloblastoma cells, drug combinations, stronger effect = higher value;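 further: cells exposed to drugs for 96 hours; 0% = vehicle DMSO and 100% = high DMSO full killing control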
# [16] = measured here: BGB IC40 combination, at 0.05 µM
# [17] = measured here: combination with cisplatin, at 0.5 µM
# [18] = measured here: with BGB IC20 combination, at 0.5 µM
# [19] = measured here: with cisplatin IC20 combination, at 0.5 µM
# [20] = measured here: combination with BGB IC40, at 0.05 µM
# [21] = measured here: combination with cisplatin, at 5 µM
structure (smiles),measurement,setting,value
CON=C1CN(c2nc3c(cc2F)c(=O)c(C(=O)O)cn3C2CC2)CC1CN (stereo unspecified),inhibition,[1]; [16],-6.9%
same,inhibition,[1]; [17],6.35%
same,inhibition,"[1]; single agent, at 5 µM",-19.4%
same,inhibition,[2]; at 0.5 µM,-0.16% (inactive)
same,inhibition,[2]; [18],-14.3%
same,inhibition,[2]; [19],5.39%
same,inhibition,"[2]; single agent, at 0.05 µM",4.29%
same,inhibition,"[2]; single agent, at 5 µM",16.8%
COc1cccc2c1C(=O)c1c(O)c3c(c(O)c1C2=O)CC(O)(C(=O)CO)CC3OC1CC(N)C(OC2CCCCO2)C(C)O1 (stereo unspecified),inhibition,"[3]; at 0.5 µM, stronger effect = higher value",-32.3% (inactive)
same,inhibition,"[3]; measured here: combination with BGB IC20, at 0.005 µM",9.11%
same,inhibition,"[3]; measured here: combination with BGB IC40, at 0.005 µM",-11.4%
same,inhibition,[3]; [20],-11.1%
same,inhibition,"[3]; measured here: combination with cisplatin, at 0.5 µM, stronger effect = higher value",-47.4%
same,inhibition,"[3]; measured here: combination with cisplatin, at 5 µM, stronger effect = higher value",110%
same,inhibition,"[4]; BGB combo, at 5 µM",97.2%
same,inhibition,[4]; at 0.5 µM,23.8% (inactive)
same,inhibition,"[4]; cisplatin combo, at 5 µM",99.2%
same,inhibition,[4]; [18],21.1%
same,inhibition,[4]; [19],4.67%
same,inhibition,"[4]; single agent, at 5 µM",99%
same,inhibition,"[5]; BGB IC20 combo, at 0.005 µM",-23.2%
same,inhibition,"[5]; BGB IC40 combo, at 0.005 µM",-47.6%
same,inhibition,"[5]; BGB IC40 combo, at 0.05 µM",94.7%
same,inhibition,[5]; at 0.5 µM,-38.2% (inactive)
same,inhibition,"[5]; cisplatin combo, at 0.05 µM",94.5%
same,inhibition,"[5]; cisplatin combo, at 0.5 µM",-60.7%
same,inhibition,"[5]; cisplatin combo, at 5 µM",-43.3%
same,inhibition,"[5]; measured here: 5 uM single agent, at 5 µM",-14.9%
same,inhibition,[6]; at 0.5 µM,60.2% (inactive)
same,inhibition,[6]; [20],-55.1%
same,inhibition,[6]; [17],53.5%
same,inhibition,[6]; [21],95%
same,inhibition,[7]; at 0.5 µM,56.2% (inactive)
same,inhibition,"[7]; measured here: with BGB IC20, at 0.5 µM",23.4%
same,inhibition,"[7]; measured here: with BGB IC20, at 5 µM",99%
same,inhibition,"[7]; measured here: with cisplatin IC20, at 0.5 µM",91%
same,inhibition,"[7]; measured here: with cisplatin IC20, at 5 µM",99.6%
same,inhibition,"[7]; single agent, at 5 µM",99.2%
same,inhibition,[8]; at 0.5 µM,30.1% (inactive)
same,inhibition,"[8]; measured here: combination with BGB at IC20, at 0.5 µM",85.5%
same,inhibition,"[8]; measured here: combination with cisplatin at IC20, at 0.5 µM",33.2%
same,inhibition,[9]; at 0.5 µM,70.5% (inactive)
same,inhibition,"[9]; measured here: combo with BGB at IC20, at 0.5 µM",69.8%
same,inhibition,"[9]; measured here: combo with cisplatin at IC20, at 0.5 µM",77.2%
same,inhibition,[10]; at 0.5 µM,12.2% (inactive)
same,inhibition,"[10]; measured here: inhibition with BGB combination, at 0.05 µM",26.6%
same,inhibition,"[10]; measured here: inhibition with cisplatin combination, at 0.05 µM",-27.7%
same,inhibition,[11]; at 0.5 µM,-17% (inactive)
same,inhibition,[11]; [17],-2.89%
same,inhibition,[11]; [21],86.3%
same,inhibition,[12]; at 0.5 µM,24.8% (inactive)
same,inhibition,"[12]; measured here: BGB combination, at 0.5 µM",4.22%
same,inhibition,"[12]; measured here: BGB combination, at 5 µM",64.7%
same,inhibition,"[12]; measured here: cisplatin combination, at 0.5 µM",26.1%
same,inhibition,"[12]; measured here: cisplatin combination, at 5 µM",84.5%
same,inhibition,"[13]; BGB combination, concentration series, at 5 µM",94.3%
same,inhibition,[13]; at 0.5 µM,16.1% (inactive)
same,inhibition,"[13]; cisplatin combination, concentration series, at 5 µM",96.5%
same,inhibition,[14],50% (inactive)
same,inhibition,[14]; measured here: combo with BGB IC20,42.8%
same,inhibition,[14]; measured here: combo with cisplatin IC20,39.2%
same,inhibition,[15]; at 0.5 µM,2.98% (inactive)
same,inhibition,"[15]; cisplatin combination, at 0.5 µM",23.2%
same,inhibition,"[15]; cisplatin combination, at 5 µM",-6.21%
same,inhibition,"[15]; measured here: BGB IC40 combination 0.05 uM, at 0.05 µM",-28.8%
same,inhibition,"[15]; single agent, at 5 µM",27%
same,inhibition,[1]; at 0.5 µM,21.9% (inactive)
same,inhibition,"[1]; cisplatin combo, at 5 µM",71.1%
same,inhibition,[1]; [16],-38.8%
same,inhibition,[1]; [17],44.2%
same,inhibition,"[1]; single agent, at 5 µM",71.6%
same,inhibition,[2]; at 0.5 µM,91.3% (active)
same,inhibition,[2]; [18],85.6%
same,inhibition,[2]; [19],94.1%
same,inhibition,"[2]; single agent, at 0.05 µM",-29.5%
same,inhibition,"[2]; single agent, at 5 µM",99.5%
